Hit rate of the full screen: of about 310,000 compounds, about 1,900 (0.61%) were called active.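 Rule for the calls: active = plate-corrected calcium response at least 3 library SD above typical, normal starting fluorescence, not activating the receptor alone; inactive = the rest.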 Shown is part of a subset that was picked to be rich in actives.
biological target: Mas-related G-protein coupled receptor member X1 (Homo sapiens) (UniProt Q96LB2); test: positive allosteric modulators of MrgX1, primary screen, HEK293 cells, Fluo-4 calcium flux (AID 588675); settings: MrgX1-HEK293, Fluo-4 calcium flux, FDSS, at 10 µM; hits give high values;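 note: compound read alongside a low EC10 to EC30 dose of BAM8-22 agonist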;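 for B-score: peak minus trough fluorescence over baseline measured at the second addition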
Sequence (Q96LB2 whole entry, looked up): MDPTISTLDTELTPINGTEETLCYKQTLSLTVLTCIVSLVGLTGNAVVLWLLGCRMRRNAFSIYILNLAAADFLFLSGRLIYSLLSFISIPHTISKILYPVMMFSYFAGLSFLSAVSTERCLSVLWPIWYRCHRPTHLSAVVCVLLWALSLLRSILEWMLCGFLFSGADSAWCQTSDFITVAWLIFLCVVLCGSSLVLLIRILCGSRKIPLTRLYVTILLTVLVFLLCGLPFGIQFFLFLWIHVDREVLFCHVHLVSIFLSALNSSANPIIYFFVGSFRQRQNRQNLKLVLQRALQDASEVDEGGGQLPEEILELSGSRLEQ

SMILES	B-score
CC1=C(C/C=C(\C)CCCC(C)CCCC(C)CCCC(C)C)C(=O)c2ccccc2C1=O (configuration not stated)	inactive
COCc1[nH][nH]c(=O)c1C=Nc1ccc(F)cc1F	inactive
O=C(Nc1ccccc1N1CCN(c2ccccc2)CC1)c1cccc(F)c1	inactive
O=C(COC(=O)c1ccc(NS(=O)(=O)c2cccs2)cc1O)Nc1ccc(F)cc1	9.09 (active)
O=C(CNS(=O)(=O)c1ccccc1)N1CCN(C(=O)c2ccco2)CC1	inactive
O=C(Nc1ccccc1N1CCCCC1)c1ccc2nccnc2c1	7.2 (active)
O=C(c1ccc(OC2CCN(C/C=C/c3ccc(F)cc3)CC2)cc1)N1CCCCC1	inactive
Cc1ccnc(NC(=O)C(C)N2C(=O)c3ccccc3C2=O)c1 (configuration not stated)	7.9 (active)
COCCOCCn1cnc2ccccc21	inactive
Cc1nc(-c2ccccc2)cn2c1nc1ccccc12	inactive
CC(C)=CCC/C(C)=C/C(=O)O	inactive
O=S(=O)(Nc1ccc(Oc2ncccn2)c(Cl)c1)c1ccc(F)cc1	inactive
FC(F)(F)c1ccc2nnc(-c3c(Cl)cccc3Cl)n2c1	inactive
NC(=O)c1ccc(Nc2ccc3nonc3c2[N+](=O)[O-])cc1	inactive
Cc1c(C(=O)N2CC(C)OC(C)C2)sc2nc(-c3ccccc3)cn12 (configuration not stated)	inactive
COc1ccc(S(=O)(=O)N2CCCC(C(=O)NCCCn3ccnc3)C2)cc1OC (configuration not stated)	inactive
CCn1cc(C(=O)NC2CCCCCC2)c(=O)c2cc(S(=O)(=O)N3CCCCC3)ccc21	inactive
Cc1ccc(-n2ccc(=O)c(C(=O)O)n2)cc1	inactive
O=C(Nc1ccccc1N1CCCC1)c1ccc2ccccc2c1	inactive
CC1(C)CC(=O)C2=C(C1)N=C1SCCC(=O)N1C2c1ccc(C(F)(F)F)cc1 (configuration not stated)	inactive
CCOc1ccc(NC(=O)N2CCN(CC)CC2)cc1	inactive
O=C(c1ccccc1)C(Cn1cncn1)C(Sc1ccccc1)c1ccccc1 (configuration not stated)	inactive
CC1(C)C=Cc2c(ccc3c2OC[C@@H](c2ccc(O)cc2O)C3)O1	inactive
Cc1c(C(=O)N(C)CCc2cnn(C)c2)oc2c(F)cccc12	inactive
COc1ccccc1CCNS(=O)(=O)c1cn(C)nc1C	inactive
O=C(Oc1ccc(-c2nnco2)cc1)c1ccc(F)c(S(=O)(=O)N2CCOCC2)c1	inactive

SMILES	B-score
COc1cc(OC)c(-n2cc(-c3ccc(Cl)cc3)[nH]c2=O)cc1Cl	inactive
COc1cc(S(=O)(=O)N(Cc2cccs2)C2CC2)ccc1-n1cnnn1	inactive
Cc1cc(C(=O)Nc2ccccc2N2CCOCC2)c2ccccc2n1	inactive
Cc1nn2cc(-c3ccc(Cl)cc3)cnc2c1Br	inactive
Cc1c(CCC(=O)O)c(=O)oc2cc3occ(-c4ccccc4)c3cc12	7.5 (active)
O=C(c1cc2c(s1)CCC2)N1CCN(c2ccccc2)CC1	inactive
Cc1ccccc1-n1nc(SCC(=O)O)sc1=S	inactive
Cn1c(/C(C#N)=C2/CCCCCN2)nc2ccccc21	8.34 (active)
Fc1cccc(Cl)c1COc1ccc(-c2nnco2)cc1	13.2 (active)
COc1ccc(C(=O)C2CCCN(C(=O)c3cc4nc(C)cc(C)n4n3)C2)cc1F (configuration not stated)	inactive
C=CCOc1ccccc1NC(=O)CN1C(=O)CNC1=O	inactive
COC(=O)c1c(NC(=O)CSc2nncs2)sc2c1CCCCC2	inactive
O=C(NC(=S)NC1CCCCC1)c1ccc(Cl)cc1	inactive
O=C(NCc1ccccc1)C1=C[C@@H](C2CCCCC2)C[C@@H](OCc2ccc(CO)cc2)O1	inactive
Cc1c(C(=O)NCC2CCCO2)sc2nc(-c3ccccc3)cn12 (configuration not stated)	inactive
CSc1nc(C)nc2c1c(=O)n(C)c(=O)n2C	inactive
COc1cccc(CN(C)CC(O)COC(c2ccccc2)c2ccccc2C)c1 (configuration not stated)	inactive
Cc1ccc(C(=O)Oc2ccc(C(=S)N3CCOCC3)cc2)cc1	inactive
CCC(C)CCN1CCN=C1N(C)C (configuration not stated)	inactive
CCC(C)NC(=O)c1ccc(N2CCC3(CC2)OCCO3)c([N+](=O)[O-])c1 (configuration not stated)	inactive
Cc1ccc2c(C)c(C(=O)N(C)CCC3CCCCO3)oc2c1C (configuration not stated)	11.2 (active)
CC(C)OC(=O)c1ccc(COc2ccc3ccc(=O)oc3c2)o1	inactive
Cn1c(=O)c2c(nc(N/N=C/c3cccs3)n2Cc2ccc(Br)cc2)n(C)c1=O	inactive
CCC(=O)Nc1nc(C)c(C(=O)Nc2cccc(Cl)c2)s1	inactive
CCOc1ccc2[nH]c(=O)c(CN(CCCO)S(=O)(=O)c3ccc(F)cc3)cc2c1	inactive
O=C(C[n+]1cc(Br)cc2ccccc21)c1ccc(F)cc1	9.24 (active)

SMILES	B-score
CC(=O)N1N=C(c2ccncc2)OC1(Cc1ccccc1)Cc1ccccc1	7.85 (active)
O=C(NCc1cccs1)C1CCN(S(=O)(=O)c2ccc3c(c2)OCCO3)CC1	inactive
C/C(=N\Nc1ncc(Cl)cc1Cl)c1cccs1	8.26 (active)
COc1ccc(C2(C)NC(=O)N(CC(=O)c3ccc4c(c3)OCO4)C2=O)cc1 (configuration not stated)	inactive
O=C(COCc1cc(-c2ccc3c(c2)OCO3)on1)N1CCN(c2cccc(Cl)c2)CC1	inactive
O=C(OCc1ccc([N+](=O)[O-])cc1)C1CC(=O)N(Cc2ccccc2Cl)C1 (configuration not stated)	inactive
CCOC(=O)C1(Cc2ccccc2C)CCCN(S(C)(=O)=O)C1 (configuration not stated)	inactive
COc1ccc(CCNC(=O)C(Sc2ccccn2)c2ccccc2)cc1OC (configuration not stated)	8.72 (active)
Cn1c(-c2sccc2OCc2cccc(C(F)(F)F)c2)n[nH]c1=S	inactive
COc1ccc(Nc2nc(=O)[nH]nc2C)cc1	inactive
CC(C)C(=O)Nc1ccc2oc(=O)ccc2c1	inactive
O=C(Nc1cccc(Cl)c1)c1cncn1-c1ccc(F)cc1	12.5 (active)
O=C(NC(Cc1ccccc1)C(=O)O)/C(=C\c1ccccc1)NC(=O)c1ccco1 (configuration not stated)	inactive
C#CCOCCOCCOCCNc1nc(N2CCN(C(=O)CCCCCCCCCCNC(=O)[C@H](CCCCN)n3cc(C)nn3)CC2)nc(N2CCN(C(=O)CCCCCCCCCCNC(=O)[C@H](CO)n3cc(CCCSC)nn3)CC2)n1	inactive
Cc1ccc(CNS(=O)(=O)c2ccc3c(c2)N(C)CCO3)cc1	inactive
Cc1ccc(-c2nn(C(C)(C)C)c3ncnc(N)c23)cc1	inactive
COCCCNC(=O)CN1CCN(Cc2ccccc2Cl)C1=O	inactive
COc1cccc(-c2nnc(NC(=O)c3ccc(S(=O)(=O)N(CC(C)C)CC(C)C)cc3)o2)c1	inactive
CC(C)c1ccc(Nc2nnc(SCC(=O)c3nnc(-c4ccccc4)o3)s2)cc1	inactive
CC1CCN(CCCNC(=O)CN2C(=O)CSc3ccc(S(=O)(=O)N4CCCCC4)cc32)CC1	inactive
COc1ccccc1C(=O)NC(=S)NC12CC3CC(CC(C3)C1)C2	inactive
CCN(CC(=O)NC1CCS(=O)(=O)C1)S(=O)(=O)c1ccccc1 (configuration not stated)	inactive
COc1cccc(NS(=O)(=O)c2ccc(-c3coc(C)n3)cc2)c1	inactive
COCCNC(=O)C1CCN(S(=O)(=O)c2ccc3c(c2)OCCO3)CC1	24.9 (active)
COc1ccc(C/C(C)=N/NC(=O)c2ccncc2)cc1	inactive
CC1=C(C(=O)Nc2cc(C)ccn2)C(c2cnn(C)c2)C2=C(CC(c3ccccc3)CC2=O)N1 (configuration not stated)	inactive

SMILES	B-score
CCOC(=O)Cc1csc(NC(=O)CN(C)S(=O)(=O)c2ccc3c(c2)CCC(=O)N3)n1	inactive
CC(C)(C)NC(=O)COC(=O)c1cc(Cl)ccc1[N+](=O)[O-]	inactive
CN1CCN(CCC(=O)N/N=C/C=C2\N(C)c3ccccc3C2(C)C)CC1	inactive
O=[N+]([O-])C(=c1ccc2c(c1)N1C3=C(CCCC3)CC3CCCCC31N=2)[N+](=O)[O-] (configuration not stated)	inactive
COc1ccc(N(CC(=O)N/N=C/c2cccc3c2OCCO3)S(=O)(=O)c2ccc(NC(C)=O)cc2)cc1	inactive
CCCCN(CCCC)CCC(O)c1cc2c(Cl)cc(Cl)cc2c2cc(C(F)(F)F)ccc12 (configuration not stated)	inactive
Cn1nc(C(F)(F)F)c(-c2ccc(F)cc2)c1NC(=O)CSCC(=O)O	inactive
Cc1ccc(NC(=O)C(C)OC(=O)Cc2c[nH]c3ccccc23)cc1S(=O)(=O)N1CCOCC1 (configuration not stated)	inactive
S=c1nc(C23CC4CC(CC(C4)C2)C3)nc2sccn12	inactive
COc1ccccc1CN(C)C(=O)c1cc2ccccc2o1	inactive
COc1ccc(CCNC(=O)c2ccccc2-c2ccccc2C(=O)O)cc1OC	inactive
COC(=O)Cn1c(O)c(N=NC(=O)OC)c2ccccc21	7.73 (active)
COC(CNC(=O)Cn1ncc2ccsc2c1=O)OC	inactive
CCc1ccc(NC(=O)COC(=O)c2cccs2)cc1	inactive
CCOC(=O)c1cccc(NC(=O)C2CCN(c3ncnc4c3nc3n4CCCCC3)CC2)c1	inactive
CN1/C(=C\C=C2\N=C(c3ccc(F)cc3)OC2=O)C(C)(C)c2ccccc21	19.6 (active)
Cc1ccc(C)c(N2CCN(S(=O)(=O)c3c(C)[nH]c(C)c3C(=O)N3CCCC3)CC2)c1	inactive
O=C1CCC([N+](=O)[O-])C(c2ccccc2Br)N1 (configuration not stated)	8.17 (active)
CC1CN(S(=O)(=O)c2cccc(C(F)(F)F)c2)CN1C(=O)N1CCOCC1 (configuration not stated)	inactive
O=C(O)CCN=C1CCc2ccccc2N1	inactive
CCOc1ccc(C2=CC(c3ccccc3)n3ncnc3N2)cc1 (configuration not stated)	7.44 (active)
COc1ccc([N+](=O)[O-])cc1-c1nc2ccccc2nc1-c1ccccc1	inactive
CCCC(=O)OCC(=O)Nc1cc(Cl)ccc1[N+](=O)[O-]	9.84 (active)
Cc1cccc(Cn2cnc3c(N)c(C)c(C)cc32)c1	9.78 (active)
